# Out of some 69,000 compounds screened, about 8,600 (12%) showed an effect of 50% or more. This is one part of a sample in which strong results are shown more often than they occur.
# System: Plasmodium berghei
# Assay: Screen against P. berghei liver stage (PbLuc), transformed with Luciferase, at 10uM
# Assay type: functional, HepG2
# Conditions: tested at 10 uM
row,Structure (SMILES),INHIBITION
1,COc1cccc(CCC(=O)Nc2c(C)nn(C)c2C)c1OC,31%
2,Cc1ncsc1C(=O)N1CC[C@@]2(O)CCN(C(=O)N3CCCC3)C[C@H]2C1,65.7%
3,CCSc1ccc(C(=O)N2CCCCC2C(=O)N2CCCC2)cn1 (configuration not stated),20.4%
4,CCn1c(N)nc2cc(C(=O)NCCCc3ccccn3)cnc21,11.8%
5,O=C1C(N2CC[C@@H](O)C2)CCCN1Cc1cccc(C(F)(F)F)c1 (some centres not stated),77.8%
6,CC(C)n1nccc1NC(=O)NCCc1nc2ccc(F)cc2n1C,73.6%
7,CC(=O)N1CCC(c2ccnc(Nc3cncnc3)n2)CC1,-2.11%
8,CC1(Cc2ccc(Cl)cc2)Cc2cc(CCC(=O)O)ccc2O1 (configuration not stated),-29.4%
9,Nc1ccncc1-n1cc(CCO)cn1,33.3%
10,CC(C)(C)C(O)CN1CCN(C(=O)c2cccc3[nH]ncc23)CC1 (configuration not stated),69.8%
11,CNC(=O)CCc1cc(C2CCNCC2)nc(C)n1,27.8%
12,CCCc1cnc(C)nc1N1CCC(Cn2cc(C(C)O)nn2)CC1 (configuration not stated),17.5%
13,c1cn(-c2ccc(N3CCC(NC4CC4)CC3)cc2)cn1,56.2%
14,Cc1nccn1-c1cc(CNC(=O)C2CCCO2)ccn1 (configuration not stated),21%
15,CC(C)c1noc(C(C)N2CCN(Cc3cccc(C#N)c3)CC2)n1 (configuration not stated),-8.11%
16,Cc1noc(C)c1CN(C)C(=O)NC(C)c1cccs1 (configuration not stated),-55.1%
17,COc1ccc2c(c1)C1(CCNCC1)CC2NC1CC1 (configuration not stated),94.6%
18,CCS(=O)(=O)NC[C@]12COC[C@H]1CN(Cc1ccccn1)C2,4.27%
19,CNC(=O)[C@@]12CCO[C@@H]1CCN(S(=O)(=O)c1cccc(C)c1)C2,38.7%
20,Cc1noc(CNC(=O)CN(C)c2nc3ccccc3s2)n1,-4.01%
21,Cc1nc(NCCSc2ccccn2)c2c(C)noc2n1,13.5%
22,CCN(CC)C(=O)C1CCC(=O)N(CCc2cccc(F)c2)C1 (configuration not stated),12.3%

row,Structure (SMILES),INHIBITION
1,Cc1nc(CO[C@@H]2CN(Cc3ccc(F)cc3)[C@@H]3COC[C@@H]32)cs1,23.6%
2,N#Cc1cccc(CN2CCCC2Cn2cncn2)c1 (configuration not stated),7.18%
3,Cn1ccnc1-c1cn(CCCc2csc(N)n2)nn1,17.5%
4,Cc1ccc(-c2nnc(C(C)NCCn3cc(C)cn3)o2)cc1 (configuration not stated),-3.87%
5,CC(C)(CO)Nc1c(NCc2ccccn2)c(=O)c1=O,6.34%
6,O=C1[C@@H]2C[C@H](O)CCN2C(=O)CN1CCSc1ccccn1,-19.41%
7,O=C1CC2(CCCNC2)C(=O)N1Cc1ccccc1 (configuration not stated),27.4%
8,CC(C)(C)c1nc(CN2CCCC2c2nnc3ccccn23)no1 (configuration not stated),57.2%
9,CCN1CC2(CC1=O)CN(C(=O)COC)CCN(S(C)(=O)=O)C2 (configuration not stated),63%
10,Cc1ccc(N2CCO[C@H]3CN(Cc4ccccn4)C[C@H]32)nn1,50.9%
11,Cc1cnn(CC2CCCN2Cc2cc(C)on2)c1 (configuration not stated),4.585%
12,O=C(O)CC(NC(=O)c1ccccc1OC(F)F)c1cccs1 (configuration not stated),68.8%
13,Cc1noc(C)c1CNC(=O)N1CCC(Cc2cnn(C)c2)C1 (configuration not stated),20.2%
14,COc1ccc(OC)c(CN2CCC(c3cc(O)nc(C)n3)C2)c1 (configuration not stated),41.2%
15,CC(C(=O)NCc1ccnc(N2CCCC2)c1)n1cccn1 (configuration not stated),13.275%
16,Cc1ccc(N2CCc3c(CN(C)Cc4ccco4)cncc3C2)nn1,-11.2%
17,Cc1cnc2n(c1=O)CC(C(=O)Nc1ccccc1Cl)CS2 (configuration not stated),-17%
18,CN(C)C(=O)CO[C@H]1CN(Cc2ccoc2)[C@@H]2COC[C@H]12,39.5%
19,CCN1C[C@H]2C3(CCN(S(C)(=O)=O)CC3)CC[C@@]2(C(=O)N(C)C)C1,44.8%
20,CN(CCc1ccccn1)C(=O)C(c1cccnc1)N1CCOCC1 (configuration not stated),-29.2%
21,CC(C)CO[C@@H]1CC[C@H]2[C@H]1OCCN2S(=O)(=O)C1CC1,28.3%
22,O=C(c1ccco1)N1C[C@@H]2OCCN(CCN3CCCC3)[C@@H]2C1,23.3%

row,Structure (SMILES),INHIBITION
1,Cc1c(C(=O)N(CCN(C)C)Cc2ccccn2)oc2ccccc12,63.7%
2,CNC(=O)CN1CCC2(CC1)C[C@@H](O)[C@H](c1ccccc1)NC2=O,44.8%
3,COc1ccc(C(=O)Nc2c(C(=O)N(C)C)nn(C)c2C)cc1,61.5%
4,Cc1cc(C(=O)NCc2cccs2)c2c(C3CCCN3)noc2n1 (configuration not stated),29.2%
5,CS(=O)(=O)NCC1CCCCN1C(=O)c1ccsc1 (configuration not stated),59.5%
6,COc1ccc(F)cc1NC(=O)NCC1(C)COC1,25.25%
7,Cc1cnc(CN(C)C2CCN(Cc3cnc(C)s3)C2)o1 (configuration not stated),23.1%
8,CCN(CC1CCOC1)C(=O)c1ccn(-c2ccc(OC)cc2)n1 (configuration not stated),-2.48%
9,Cn1c(C(=O)NC(Cc2ccsc2)c2cccnc2)cc(=O)n(C)c1=O (configuration not stated),-12.3%
10,CCC(=O)N1CCCC(c2nc(N(C)C)ncc2-c2ccc(F)cc2)C1 (configuration not stated),73.1%
11,Cc1ccc(OCCC(=O)NC2CCc3nc(C)cn3C2)cc1 (configuration not stated),5.53%
12,Cc1noc(C)c1CN(C)C(=O)c1ccc(O)nc1,25.1%
13,CC(C)N(CCCNC(=O)C1CCCN(C(N)=O)C1)S(C)(=O)=O (configuration not stated),36.5%
14,CCc1c(C)sc2c1c(N)nc(=O)n2CCN(C)C,-14.2%
15,CN1CCO[C@@H]2CN(S(=O)(=O)c3ccccc3F)CC[C@@H]2C1,21.7%
16,Cc1nc(CSCCC(=O)NCc2ccc(-n3cncn3)nc2)cs1,16.8%
17,O=C1CCCN1Cc1noc(-c2ccc(Cl)cc2)n1,-66%
18,Cc1nc(CN2CCCC2c2noc(C3CC3)n2)nc2ccccc12 (configuration not stated),80.25%
19,COc1cccc(-c2nc(CNCCn3cccn3)cs2)c1,31.8%
20,Cc1ccc(CN2CCc3onc(C(=O)N4CCCC4)c3C2)o1,23.6%
21,Cc1nn(C)c(C)c1S(=O)(=O)N(C)Cc1nn(C)c(Cl)c1Cl,54.5%
22,CCOCC1c2c(cnn2C)CCN1C(=O)c1cc(C)on1 (configuration not stated),37.6%

row,Structure (SMILES),INHIBITION
1,Cc1cnn(CCNCc2nnc(Cc3ccccc3)o2)c1,2.97%
2,CCSCCC(C)N(C)C(=O)c1cc(C)no1 (configuration not stated),55.2%
3,CN1CCCc2ccc(S(=O)(=O)NC(=O)C3CC=CC3)cc21,75.4%
4,CCN(Cc1noc(CC(C)C)n1)Cc1cccc(F)c1O,45.2%
5,CC(C)N(CCS(C)(=O)=O)Cc1csc(Cc2ccc(Cl)cc2)n1,35%
6,OC[C@H]1CCN(Cc2ccc3ccccc3n2)C[C@@H]1O,2.25%
7,CC(CCc1ccccc1)N1CCC(C(=O)Nc2ccccn2)CC1 (configuration not stated),-6.46%
8,O=c1cc(Cn2cncn2)nc2n1CCCN(Cc1ccc(F)cc1)C2,22.5%
9,CCC(CO)N(Cc1cccnc1)C(=O)c1ccc(C)[nH]c1=O (configuration not stated),35.1%
10,CCn1ccnc1C1CCN(Cc2c(F)cccc2F)CC1,43.9%
11,Cc1cccc(-c2nccnc2C2CCCN(C)C2)c1 (configuration not stated),16.105%
12,Cc1ccc(CCN2CCCC23Cc2ccccc2CNC3=O)cc1 (configuration not stated),54.9%
13,CC(C)SCc1cccc(NC(=O)NCCc2nnc[nH]2)c1,56.3%
14,CCN1CC2(CC1=O)CN(C(=O)C(C)C)CCN(S(=O)(=O)CC)C2 (configuration not stated),52.3%
15,Cc1n[nH]cc1CNCC1(c2cccc(F)c2)CCOCC1,-11.9%
16,COc1cc(C(=O)N2CC(Oc3ccccc3Cl)C2)ccn1,27.5%
17,COc1ccc(-c2cc(N)on2)cc1OC,26.3%
18,CCOc1cccc(C2CC(=O)NCc3nc(N)sc32)c1 (configuration not stated),42.2%
19,Cn1cc(CN2CCOC(Cc3cccc(F)c3)C2)cn1 (configuration not stated),36.8%
20,O=C(NCCn1cc(Cl)cn1)C1CCN(C(=O)C2CC2)CC1,2.55%
21,Cn1cc(C2CC(=O)NC23CCN(Cc2nccs2)CC3)cn1 (configuration not stated),-0.371%
22,CCn1nc(C)c2nc(C(C)C)nc(N3CCN(C)CC3)c21,-10.1%

row,Structure (SMILES),INHIBITION
1,CCN1CC2(CCC1=O)CCN(Cc1nncn1C)CC2,17%
2,COc1ccccc1N1CCN(C(=O)CSCC2CC2)C(C)C1 (configuration not stated),51.2%
3,Cc1nc(C2CCCN2C(=O)COCc2ccccc2)no1 (configuration not stated),7.27%
4,NC1CC(C(F)(F)F)=NC=C1c1ccccc1 (configuration not stated),4.08%
5,COc1cc(N2CCC3(CC2)CCN(c2cccnc2)C3=O)ncn1,68.4%
6,O=C(NC1CCCCC1)N1CCn2c(nnc2C2CCCN2)C1 (configuration not stated),44.1%
7,c1cc(N2CCC3(COCc4cnc(NCC5CC5)nc43)C2)ncn1 (configuration not stated),31.7%
8,Cc1cc2n(n1)CC(CNCc1cnn(-c3ccccc3)c1)CN2 (configuration not stated),15.5%
9,O=C(c1cc(=O)c(OCc2ccccc2)co1)N1CCSCC1,21.5%
10,N#Cc1ccccc1N1CCN(CCC(=O)N2CCOCC2)CC1,-29.4%
11,O=C(Cc1ccccc1)N1Cc2nccn2CC(CN2CCCC2)C1 (configuration not stated),11.3%
12,CCc1cn[nH]c1C1CCN(c2cc(C)c3cc(OC)ccc3n2)CC1,26.6%
13,Cc1nc(CN2CCN(C(=O)CCc3ccco3)CC2)cs1,42.9%
14,CC(Cn1cccn1)NC(=O)N(C)Cc1ccsc1 (configuration not stated),-1.04%
15,Cc1n[nH]cc1CNCC1(c2ccc3c(c2)OCO3)CCOCC1,-21.4%
16,O=S(=O)(c1ccc(F)cc1)N1CCCC(c2nccs2)C1 (configuration not stated),13.5%
17,CCCC(=O)NCC(Cc1cccc(F)c1)N1CCCC1=O (configuration not stated),8.31%
18,Cc1cc(-c2cnc(NC3CCCC3)nc2-c2ccco2)on1,-18.9%
19,Cn1cnc2c1CCN(Cc1csc(-c3ccco3)n1)C2,5.8%

# Source: ChEMBL document CHEMBL4513216, “Probing the Open Global Health Chemical Diversity Library for Multistage-Active Starting Points for Next-Generation Antimalarials” (ACS Infect Dis, 2020)
